Experimental data reported in article PMC7862700, “An all-to-all approach to the identification of sequence-specific readers for epigenetic DNA modifications on cytosine”.

Tests used:
Test in all cases: DAPPL (digital affinity profiling via proximity ligation, sequencing); 10 mM Tris-HCl pH 7.5, 50 mM NaCl, 1 mM DTT, 4% glycerol, room temperature, 30 min; GST-TFs on glutathione beads, 16-mer random dsDNA library, 0.1% formaldehyde crosslink after washing; high values mean tight binding
FEV = target: T1, FEV (Homo sapiens, UniProt Q99581 1-238); settings: protein: recombinant; tags: N-terminal GST; dsDNA, one strand shown
T1 sequence: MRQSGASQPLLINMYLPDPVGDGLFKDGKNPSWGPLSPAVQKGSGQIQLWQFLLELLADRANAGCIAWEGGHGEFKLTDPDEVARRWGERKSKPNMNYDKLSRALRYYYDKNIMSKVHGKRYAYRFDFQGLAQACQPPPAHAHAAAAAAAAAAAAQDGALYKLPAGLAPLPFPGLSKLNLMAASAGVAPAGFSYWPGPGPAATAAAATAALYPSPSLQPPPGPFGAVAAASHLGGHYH
Method in brief: (§1)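 Human transcription factors were made in yeast as GST fusions, captured on glutathione beads and barcoded with DNA. With a tag-only sample included, the pool was incubated with 200 nmole of a random double-stranded 16-mer DNA library in Tris/NaCl/DTT/glycerol buffer at room temperature for 30 min, then crosslinked with 0.1% formaldehyde after washing, ligated by proximity, amplified and sequenced. For binding signal, each hexamer's read frequency for a factor is divided by its frequency for the tag-only sample.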

ETV5 = ETV5 (Homo sapiens, UniProt P41161 1-510); settings: protein: recombinant; tags: N-terminal GST; dsDNA, one strand shown
Sequence of ETV5 (P41161 whole entry): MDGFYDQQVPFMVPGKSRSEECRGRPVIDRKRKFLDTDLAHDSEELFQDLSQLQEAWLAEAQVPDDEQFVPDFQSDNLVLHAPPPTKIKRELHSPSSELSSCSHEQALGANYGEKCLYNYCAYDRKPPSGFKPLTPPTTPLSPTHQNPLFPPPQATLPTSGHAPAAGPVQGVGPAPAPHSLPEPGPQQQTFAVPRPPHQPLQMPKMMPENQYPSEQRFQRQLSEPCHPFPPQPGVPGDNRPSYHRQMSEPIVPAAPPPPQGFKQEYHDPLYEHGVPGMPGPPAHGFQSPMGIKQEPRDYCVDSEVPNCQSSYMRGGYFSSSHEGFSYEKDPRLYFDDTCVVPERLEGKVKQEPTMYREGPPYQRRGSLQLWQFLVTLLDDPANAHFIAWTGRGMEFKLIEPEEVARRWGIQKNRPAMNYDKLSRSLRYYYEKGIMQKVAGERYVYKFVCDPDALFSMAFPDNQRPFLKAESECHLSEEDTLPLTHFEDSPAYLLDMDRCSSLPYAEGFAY
Method in brief: as §1

HSF1 = HSF1 (Homo sapiens, UniProt Q00613 1-529); settings: protein: recombinant; tags: N-terminal GST; chain copies: 3; dsDNA, one strand shown
Sequence of HSF1 (Q00613 whole entry): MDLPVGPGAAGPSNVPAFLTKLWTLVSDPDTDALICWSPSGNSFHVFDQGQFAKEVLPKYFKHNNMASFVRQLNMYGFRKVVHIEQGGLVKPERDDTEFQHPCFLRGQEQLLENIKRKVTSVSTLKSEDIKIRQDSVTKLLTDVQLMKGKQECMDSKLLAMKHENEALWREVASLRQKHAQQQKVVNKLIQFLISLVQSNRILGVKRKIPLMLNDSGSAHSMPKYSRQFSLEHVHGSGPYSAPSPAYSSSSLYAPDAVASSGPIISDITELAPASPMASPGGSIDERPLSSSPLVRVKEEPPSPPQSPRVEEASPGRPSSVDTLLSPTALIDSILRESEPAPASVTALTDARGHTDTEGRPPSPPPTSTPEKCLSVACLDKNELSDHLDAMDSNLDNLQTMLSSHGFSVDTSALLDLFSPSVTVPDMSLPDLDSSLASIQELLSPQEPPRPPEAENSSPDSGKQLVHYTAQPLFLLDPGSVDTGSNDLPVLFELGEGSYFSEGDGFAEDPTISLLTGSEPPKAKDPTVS
Method in brief: as §1

SPIC = target: T2, SPIC (Homo sapiens, UniProt Q8N5J4 1-248); settings: protein: recombinant; tags: N-terminal GST; dsDNA, one strand shown
T2 sequence: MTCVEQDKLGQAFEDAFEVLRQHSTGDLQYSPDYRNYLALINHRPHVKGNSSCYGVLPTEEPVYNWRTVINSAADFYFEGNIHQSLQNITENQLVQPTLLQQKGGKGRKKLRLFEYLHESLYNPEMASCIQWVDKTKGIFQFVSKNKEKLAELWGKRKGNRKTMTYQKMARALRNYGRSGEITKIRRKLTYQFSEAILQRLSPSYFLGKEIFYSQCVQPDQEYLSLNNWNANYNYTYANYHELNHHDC
Method in brief: as §1

ELF4 = ELF4 (Homo sapiens, UniProt Q99607 1-663); settings: protein: recombinant; tags: N-terminal GST; dsDNA, one strand shown
Sequence of ELF4 (Q99607 whole entry): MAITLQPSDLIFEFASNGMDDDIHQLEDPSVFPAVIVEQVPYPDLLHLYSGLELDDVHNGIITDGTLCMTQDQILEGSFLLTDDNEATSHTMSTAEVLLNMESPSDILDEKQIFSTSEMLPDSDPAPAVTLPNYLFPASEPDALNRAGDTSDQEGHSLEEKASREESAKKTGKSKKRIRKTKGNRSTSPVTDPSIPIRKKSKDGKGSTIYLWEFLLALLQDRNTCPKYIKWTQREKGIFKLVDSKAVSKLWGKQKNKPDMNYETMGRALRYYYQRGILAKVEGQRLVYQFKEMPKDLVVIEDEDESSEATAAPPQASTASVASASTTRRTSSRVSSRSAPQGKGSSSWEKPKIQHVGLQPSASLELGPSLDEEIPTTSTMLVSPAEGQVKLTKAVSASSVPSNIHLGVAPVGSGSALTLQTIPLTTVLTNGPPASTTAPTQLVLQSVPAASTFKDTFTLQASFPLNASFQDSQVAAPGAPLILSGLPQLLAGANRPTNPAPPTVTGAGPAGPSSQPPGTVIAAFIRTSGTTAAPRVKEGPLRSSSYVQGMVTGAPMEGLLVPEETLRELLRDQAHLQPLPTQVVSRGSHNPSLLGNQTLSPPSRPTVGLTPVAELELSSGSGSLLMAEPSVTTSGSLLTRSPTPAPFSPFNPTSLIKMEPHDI
Method in brief: as §1

ELK4 = target: T3, ELK4 (Homo sapiens, UniProt P28324-2 1-405); settings: protein: recombinant; tags: N-terminal GST; dsDNA, one strand shown
T3 sequence: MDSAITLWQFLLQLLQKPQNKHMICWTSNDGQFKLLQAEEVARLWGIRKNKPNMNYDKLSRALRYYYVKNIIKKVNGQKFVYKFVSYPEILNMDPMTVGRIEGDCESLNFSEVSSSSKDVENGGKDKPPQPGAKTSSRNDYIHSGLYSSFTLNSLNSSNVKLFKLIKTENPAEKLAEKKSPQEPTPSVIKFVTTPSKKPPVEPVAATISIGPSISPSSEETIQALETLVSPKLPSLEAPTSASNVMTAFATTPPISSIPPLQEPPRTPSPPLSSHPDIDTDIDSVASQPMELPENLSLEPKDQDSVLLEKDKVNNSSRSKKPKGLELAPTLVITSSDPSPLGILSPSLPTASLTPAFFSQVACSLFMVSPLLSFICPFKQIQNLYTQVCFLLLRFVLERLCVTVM
Method in brief: as §1

ETV2 = target: T4, ETV2 (Homo sapiens, UniProt O00321 1-342); settings: protein: recombinant; tags: N-terminal GST; dsDNA, one strand shown
T4 sequence: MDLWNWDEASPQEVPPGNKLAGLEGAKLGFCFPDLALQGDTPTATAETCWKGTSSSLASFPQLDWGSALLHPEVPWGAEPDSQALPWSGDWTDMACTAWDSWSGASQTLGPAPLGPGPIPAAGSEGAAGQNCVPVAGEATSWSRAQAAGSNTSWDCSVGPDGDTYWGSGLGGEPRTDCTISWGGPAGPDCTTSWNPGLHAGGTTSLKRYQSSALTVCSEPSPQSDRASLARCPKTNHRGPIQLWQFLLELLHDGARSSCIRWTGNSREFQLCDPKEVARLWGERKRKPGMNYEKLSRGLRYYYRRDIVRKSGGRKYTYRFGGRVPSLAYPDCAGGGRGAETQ
Method in brief: as §1

ELF3 = target: T5, ELF3 (Homo sapiens, UniProt P78545 1-371); settings: protein: recombinant; tags: N-terminal GST; dsDNA, one strand shown
T5 sequence: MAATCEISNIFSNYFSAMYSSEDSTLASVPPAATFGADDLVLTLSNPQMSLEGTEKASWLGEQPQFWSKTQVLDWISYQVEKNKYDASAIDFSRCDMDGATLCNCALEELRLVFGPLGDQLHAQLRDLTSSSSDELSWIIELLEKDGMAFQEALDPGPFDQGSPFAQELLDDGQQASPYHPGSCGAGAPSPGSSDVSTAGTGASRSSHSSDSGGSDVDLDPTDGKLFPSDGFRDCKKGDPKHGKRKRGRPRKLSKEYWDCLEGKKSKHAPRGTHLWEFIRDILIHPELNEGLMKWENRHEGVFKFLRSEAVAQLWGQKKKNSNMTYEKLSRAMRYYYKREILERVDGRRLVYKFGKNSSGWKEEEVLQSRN
Method in brief: as §1

CRX = CRX (Homo sapiens, UniProt O43186 1-299); settings: protein: recombinant; tags: N-terminal GST; dsDNA, one strand shown
Sequence of CRX (O43186 whole entry): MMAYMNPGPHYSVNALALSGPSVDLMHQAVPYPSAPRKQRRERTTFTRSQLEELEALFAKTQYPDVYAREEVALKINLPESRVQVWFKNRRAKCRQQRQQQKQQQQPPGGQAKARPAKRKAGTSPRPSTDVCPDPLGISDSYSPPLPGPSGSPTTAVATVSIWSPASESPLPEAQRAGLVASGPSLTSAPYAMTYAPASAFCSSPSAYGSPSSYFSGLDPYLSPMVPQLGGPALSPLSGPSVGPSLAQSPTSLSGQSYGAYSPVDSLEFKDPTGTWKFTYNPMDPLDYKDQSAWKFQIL
Method in brief: as §1

ETV1 = ETV1 (Homo sapiens, UniProt P50549 1-477); settings: protein: recombinant; tags: N-terminal GST; dsDNA, one strand shown
Sequence of ETV1 (P50549 whole entry): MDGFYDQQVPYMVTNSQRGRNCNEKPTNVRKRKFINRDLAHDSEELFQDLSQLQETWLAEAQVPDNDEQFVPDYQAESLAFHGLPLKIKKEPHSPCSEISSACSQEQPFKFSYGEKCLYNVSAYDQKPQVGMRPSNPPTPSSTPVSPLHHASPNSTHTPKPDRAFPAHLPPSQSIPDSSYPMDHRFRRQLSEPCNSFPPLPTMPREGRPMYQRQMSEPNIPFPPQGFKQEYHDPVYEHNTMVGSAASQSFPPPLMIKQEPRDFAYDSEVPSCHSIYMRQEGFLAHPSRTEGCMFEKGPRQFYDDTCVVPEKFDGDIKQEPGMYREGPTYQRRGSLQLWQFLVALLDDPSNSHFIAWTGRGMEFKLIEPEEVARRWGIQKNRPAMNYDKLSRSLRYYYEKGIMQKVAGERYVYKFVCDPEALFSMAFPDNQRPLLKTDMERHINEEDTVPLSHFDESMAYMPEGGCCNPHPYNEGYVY
Method in brief: as §1

ERF = target: T6, ERF (Homo sapiens, UniProt P50548 1-548); settings: protein: recombinant; tags: N-terminal GST; dsDNA, one strand shown
T6 sequence: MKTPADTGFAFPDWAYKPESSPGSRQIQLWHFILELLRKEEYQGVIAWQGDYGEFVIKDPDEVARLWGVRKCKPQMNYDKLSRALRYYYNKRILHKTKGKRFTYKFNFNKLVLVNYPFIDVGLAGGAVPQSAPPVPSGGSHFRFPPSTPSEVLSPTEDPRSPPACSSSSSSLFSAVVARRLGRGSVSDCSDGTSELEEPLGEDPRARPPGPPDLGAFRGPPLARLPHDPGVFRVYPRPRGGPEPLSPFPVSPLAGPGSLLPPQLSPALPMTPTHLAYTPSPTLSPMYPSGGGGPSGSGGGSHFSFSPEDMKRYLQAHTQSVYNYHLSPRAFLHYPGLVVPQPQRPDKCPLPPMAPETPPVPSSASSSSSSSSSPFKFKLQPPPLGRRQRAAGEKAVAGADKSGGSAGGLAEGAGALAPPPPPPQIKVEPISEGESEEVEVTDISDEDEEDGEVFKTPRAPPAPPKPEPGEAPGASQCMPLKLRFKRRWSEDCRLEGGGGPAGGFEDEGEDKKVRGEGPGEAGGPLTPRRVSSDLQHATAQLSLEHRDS
Method in brief: as §1

ETV3L = target: T7, ETV3L (Homo sapiens, UniProt Q6ZN32 1-361); settings: protein: recombinant; tags: N-terminal GST; dsDNA, one strand shown
T7 sequence: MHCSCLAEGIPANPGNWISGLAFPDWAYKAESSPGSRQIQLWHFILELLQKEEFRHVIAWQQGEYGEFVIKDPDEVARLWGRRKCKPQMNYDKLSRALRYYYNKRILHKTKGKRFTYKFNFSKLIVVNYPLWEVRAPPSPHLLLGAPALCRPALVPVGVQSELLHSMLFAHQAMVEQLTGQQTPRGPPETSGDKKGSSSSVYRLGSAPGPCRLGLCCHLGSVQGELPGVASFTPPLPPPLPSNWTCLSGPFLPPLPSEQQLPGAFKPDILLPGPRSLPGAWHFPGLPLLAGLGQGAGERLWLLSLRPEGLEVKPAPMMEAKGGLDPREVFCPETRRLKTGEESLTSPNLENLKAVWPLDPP
Method in brief: as §1

ETS2 = target: T8, ETS2 (Homo sapiens, UniProt P15036 1-469); settings: protein: recombinant; tags: N-terminal GST; dsDNA, one strand shown
T8 sequence: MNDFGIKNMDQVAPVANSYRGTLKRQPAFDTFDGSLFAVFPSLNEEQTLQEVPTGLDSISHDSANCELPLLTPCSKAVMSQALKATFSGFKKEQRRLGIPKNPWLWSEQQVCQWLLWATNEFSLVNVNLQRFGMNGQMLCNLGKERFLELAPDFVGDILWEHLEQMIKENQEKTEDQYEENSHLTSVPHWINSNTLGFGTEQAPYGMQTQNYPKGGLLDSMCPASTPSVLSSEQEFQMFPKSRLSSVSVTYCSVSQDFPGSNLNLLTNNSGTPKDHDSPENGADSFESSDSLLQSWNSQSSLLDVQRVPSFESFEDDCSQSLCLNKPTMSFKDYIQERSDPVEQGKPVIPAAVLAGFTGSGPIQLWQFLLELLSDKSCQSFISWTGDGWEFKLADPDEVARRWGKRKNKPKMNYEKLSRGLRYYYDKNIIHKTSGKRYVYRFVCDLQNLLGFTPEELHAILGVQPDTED
Method in brief: as §1

SPDEF = target: T9, SPDEF (Homo sapiens, UniProt O95238 1-335); settings: protein: recombinant; tags: N-terminal GST; dsDNA, one strand shown
T9 sequence: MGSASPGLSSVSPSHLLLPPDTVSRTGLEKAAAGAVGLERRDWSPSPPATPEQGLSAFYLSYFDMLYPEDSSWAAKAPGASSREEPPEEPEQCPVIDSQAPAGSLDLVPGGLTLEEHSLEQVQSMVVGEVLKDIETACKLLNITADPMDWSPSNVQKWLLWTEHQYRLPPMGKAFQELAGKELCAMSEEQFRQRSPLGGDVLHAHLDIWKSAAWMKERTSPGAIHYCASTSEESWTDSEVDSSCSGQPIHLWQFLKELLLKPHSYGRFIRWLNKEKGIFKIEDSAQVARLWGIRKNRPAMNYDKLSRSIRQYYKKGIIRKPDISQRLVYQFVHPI
Method in brief: as §1

ETV7 = target: T10, ETV7 (Homo sapiens, UniProt Q9Y603 1-341); settings: protein: recombinant; tags: N-terminal GST; dsDNA, one strand shown
T10 sequence: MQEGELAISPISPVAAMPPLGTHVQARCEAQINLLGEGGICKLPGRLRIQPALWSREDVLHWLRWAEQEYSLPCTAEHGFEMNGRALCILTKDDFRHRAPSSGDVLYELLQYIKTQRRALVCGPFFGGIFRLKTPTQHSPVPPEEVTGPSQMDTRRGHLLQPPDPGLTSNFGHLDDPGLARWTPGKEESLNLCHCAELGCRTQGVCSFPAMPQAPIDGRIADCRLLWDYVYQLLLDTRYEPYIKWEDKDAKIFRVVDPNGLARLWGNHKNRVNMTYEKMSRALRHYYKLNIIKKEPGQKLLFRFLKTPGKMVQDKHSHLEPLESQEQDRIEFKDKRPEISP
Method in brief: as §1

ELF5 = target: T11, ELF5 (Homo sapiens, UniProt Q9UKW6-2 1-255); settings: protein: recombinant; tags: N-terminal GST; dsDNA, one strand shown
T11 sequence: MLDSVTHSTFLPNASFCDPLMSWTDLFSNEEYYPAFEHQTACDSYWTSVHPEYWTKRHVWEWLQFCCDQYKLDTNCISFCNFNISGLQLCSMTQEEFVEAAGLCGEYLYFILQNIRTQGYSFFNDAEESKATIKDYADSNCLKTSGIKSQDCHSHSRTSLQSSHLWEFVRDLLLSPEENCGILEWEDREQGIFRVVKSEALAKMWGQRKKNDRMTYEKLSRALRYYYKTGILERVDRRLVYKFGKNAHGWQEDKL
Method in brief: as §1

ETV3 = target: T12, ETV3 (Homo sapiens, UniProt P41162-2 1-143); settings: protein: recombinant; tags: N-terminal GST; dsDNA, one strand shown
T12 sequence: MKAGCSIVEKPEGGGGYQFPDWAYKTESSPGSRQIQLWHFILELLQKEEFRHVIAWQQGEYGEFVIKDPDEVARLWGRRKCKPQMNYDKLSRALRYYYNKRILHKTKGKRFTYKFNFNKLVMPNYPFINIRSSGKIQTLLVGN
Method in brief: as §1

ETV6 = ETV6 (Homo sapiens, UniProt P41212 1-452); settings: protein: recombinant; tags: N-terminal GST; dsDNA, one strand shown
Sequence of ETV6 (P41212 whole entry): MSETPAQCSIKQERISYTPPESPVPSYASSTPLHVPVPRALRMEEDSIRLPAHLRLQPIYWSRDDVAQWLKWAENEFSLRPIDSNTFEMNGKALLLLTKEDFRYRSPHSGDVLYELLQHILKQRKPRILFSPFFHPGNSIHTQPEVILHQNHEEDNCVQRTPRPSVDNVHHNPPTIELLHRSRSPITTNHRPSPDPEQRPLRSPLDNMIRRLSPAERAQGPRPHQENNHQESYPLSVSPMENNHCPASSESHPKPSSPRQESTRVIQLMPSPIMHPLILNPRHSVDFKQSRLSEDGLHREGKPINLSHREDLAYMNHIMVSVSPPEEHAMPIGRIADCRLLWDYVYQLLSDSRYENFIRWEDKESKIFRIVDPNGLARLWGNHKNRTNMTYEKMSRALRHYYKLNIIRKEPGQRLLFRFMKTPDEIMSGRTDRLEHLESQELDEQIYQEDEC
Method in brief: as §1

Which results are given for GCTTAC?
binding signal (FEV): 1.15 fold enrichment (6-mer frequency, TF over GST control); binding signal (ETV5): 1.12 fold enrichment (6-mer frequency, TF over GST control); binding signal (HSF1): 1.44 fold enrichment (6-mer frequency, TF over GST control); binding signal (SPIC): 1.21 fold enrichment (6-mer frequency, TF over GST control); binding signal (ELF4): 1.1 fold enrichment (6-mer frequency, TF over GST control); binding signal (ELK4): 1.1 fold enrichment (6-mer frequency, TF over GST control); binding signal (ETV2): 1.22 fold enrichment (6-mer frequency, TF over GST control); binding signal (ELF3): 1.4 fold enrichment (6-mer frequency, TF over GST control); binding signal (CRX): 2.01 fold enrichment (6-mer frequency, TF over GST control); binding signal (ETV1): 1.22 fold enrichment (6-mer frequency, TF over GST control); binding signal (ERF): 1.13 fold enrichment (6-mer frequency, TF over GST control); binding signal (ETV3L): 1.09 fold enrichment (6-mer frequency, TF over GST control); binding signal (ETS2): 1.09 fold enrichment (6-mer frequency, TF over GST control); binding signal (SPDEF): 1.23 fold enrichment (6-mer frequency, TF over GST control); binding signal (ETV7): 1.03 fold enrichment (6-mer frequency, TF over GST control); binding signal (ELF5): 1.14 fold enrichment (6-mer frequency, TF over GST control); binding signal (ETV3): 1.23 fold enrichment (6-mer frequency, TF over GST control); binding signal (ETV6): 1.03 fold enrichment (6-mer frequency, TF over GST control)
